Reference: PubChem BioAssay AID588590 (National Center for Advancing Translational Sciences (NCATS), 2011)
Among all 390,000 compounds or so, about 4,000 (1%) were called active. Another 7% or so got no clear call; they are omitted. Calls follow the shape of the dose curve; as a rule, active = well fitted inhibition curve with a large enough effect; inconclusive = small, poorly fitted or top-dose-only effect, or another doubt; inactive = no such curve, though single readings can be large or run the other way. Shown is part of a subset that was picked to be rich in actives.

Molecular target: DNA polymerase iota (Homo sapiens) (UniProt Q9UNA4)
Sequence (Q9UNA4 whole entry, looked up): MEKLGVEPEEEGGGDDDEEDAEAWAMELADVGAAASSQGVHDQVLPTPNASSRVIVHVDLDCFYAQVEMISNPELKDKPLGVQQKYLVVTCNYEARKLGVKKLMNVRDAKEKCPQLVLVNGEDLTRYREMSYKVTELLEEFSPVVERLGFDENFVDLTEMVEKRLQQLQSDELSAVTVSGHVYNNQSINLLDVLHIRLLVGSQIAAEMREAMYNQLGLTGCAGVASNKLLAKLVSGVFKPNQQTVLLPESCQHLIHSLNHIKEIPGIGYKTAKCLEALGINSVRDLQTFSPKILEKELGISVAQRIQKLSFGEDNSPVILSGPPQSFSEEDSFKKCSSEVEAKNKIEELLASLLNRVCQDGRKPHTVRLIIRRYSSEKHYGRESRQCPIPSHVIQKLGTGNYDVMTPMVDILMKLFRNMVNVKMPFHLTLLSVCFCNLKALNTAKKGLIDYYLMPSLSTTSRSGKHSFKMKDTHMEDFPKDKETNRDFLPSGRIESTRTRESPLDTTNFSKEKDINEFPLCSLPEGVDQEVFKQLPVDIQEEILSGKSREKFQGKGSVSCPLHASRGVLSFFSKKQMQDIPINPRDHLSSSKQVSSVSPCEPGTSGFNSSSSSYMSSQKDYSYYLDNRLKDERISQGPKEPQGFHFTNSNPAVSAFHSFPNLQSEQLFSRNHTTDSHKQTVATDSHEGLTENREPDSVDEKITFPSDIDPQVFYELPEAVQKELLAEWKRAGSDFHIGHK
Experiment: qHTS for Inhibitors of Polymerase Iota
Conditions: Pol iota fluorescent replication assay, 10 min; series mostly up to 115 µM
In short: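 Pol iota at 10 nM preincubated 15 min with compounds at room temperature; reaction started with fluorescent substrate, 50 nM final. Fluorescence read kinetically at 0 and 10 min; buffer-only wells as negative control.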
Potency is read from the fitted curve at half-maximal effect.

Potency, inactive:
CCN(CC(=O)Nc1ccc(C)c(S(=O)(=O)N(C)C)c1)Cc1ccccc1
OC(CBr)CN1CCCCC1 (centres undefined)
CC(=O)c1cc(-c2ccccc2)[nH]c1N1CCCC1
OC[C@H]1O[C@@H](n2cnc3c(NC4CCCC4)ncnc32)[C@H](O)[C@H]1O
COc1cc(C)ccc1OCCSc1nc2ccc(NC(=O)c3ccc(C)cc3)cc2s1
CCc1ccccc1NC(=O)Cn1c(=O)n(-c2cccc(C)c2)c(=O)c2c1c1cc(OC)ccc1n2C
O=C(C[n+]1ccncc1)c1ccc2c(c1)CCCC2
CN(Cc1ccccc1)C(=O)c1cc2c(=O)n(C)c3ccccc3c2s1
CC(=O)N1CCCc2cc(S(=O)(=O)N3CCC(C(=O)NCc4ccc(F)cc4)CC3)ccc21
CCCn1c2ccccc2c2cnn(CC(=O)N3CCCC(C(=O)OCC)C3)c(=O)c21 (centres undefined)
COc1ccc(C)cc1NC(=O)CCc1c(C)nn(-c2ccc(N3CCOCC3)nn2)c1C
Cc1ccc(-c2onc(C)c2C)cc1S(=O)(=O)Nc1ccccn1
COc1ccccc1/C=C/C(=O)OCC(=O)NC1CCCCCC1
CN(c1ccccc1)S(=O)(=O)c1ccc(Cl)c(C(=O)OCC(=O)N2CCOCC2)c1
COc1ccc(NC(=O)CSc2nc3ccccc3n2CC(=O)N2CCCCC2C)cc1 (centres undefined)
Cc1ccc(Cn2c(=O)n(Cc3nc(-c4ccccc4)no3)c(=O)c3cc4c(cc32)OCO4)cc1
COc1ccccc1N1CCN(c2ncnc3onc(-c4cccc(Cl)c4)c23)CC1
COC(=O)C1=C(C)NC(=O)/C1=C/c1ccc(CNS(=O)(=O)c2ccc(C)cc2)o1
SCc1nc2ccc(Cl)cc2[nH]1
Cn1c(SCC(=O)N2CCCc3ccccc32)ncc(C(=O)Nc2ccc(F)cc2)c1=O
Cc1cccc2cc(CN(Cc3cccs3)C(=S)NCc3ccco3)c(=O)[nH]c12
CCCCC(=O)Nc1nnc(S(=O)(=O)N(C)Cc2ccco2)s1
Cc1ccc(-c2nnc(SCC(=O)NCc3ccccc3)nc2-c2ccc(C)cc2)cc1
Cc1ccc(CCNC(=O)c2ccc(CNS(=O)(=O)c3ccc(C)cc3)cc2)cc1
O=C(NCCc1ccccn1)c1ccc(COc2ccccc2)o1
COc1ccc(-c2cc(C(F)(F)F)n3nc(-c4ccccc4)cc3n2)cc1OC
COc1cc(OC)cc(-c2nc3nc(C)c(CCC(=O)Nc4ccc(C)cc4)c(C)n3n2)c1
O=C(Cn1cc(SCc2ccccc2)c2ccccc21)N1CCCCC1
Cc1nc2ccc(S(=O)(=O)NC(C(=O)NCc3ccccc3Cl)C(C)C)cc2s1 (centres undefined)
CC1(C)N=C(SCc2ccccc2Cl)c2ccccc2N1
Cc1nn(-c2ccc(F)cc2)c(Cl)c1/C=C(/CCC(=O)O)c1nc2ccccc2s1
O=C(CSc1ccccc1)Nc1cccc(S(=O)(=O)N2CCOCC2)c1
CCCCc1nn2c(=O)cc(COC(=O)c3ccccc3NC(=O)C(C)(C)C)nc2s1
CCOc1ccc(OCC)c(Nc2nc3ccccc3n3nnnc23)c1
Cc1cccc(Cc2c(C)nc3nc(SCc4ccccc4Cl)nn3c2C)c1
Cc1cc(/C=C2/SC(=O)N(CC(=O)OC(C)C)C2=O)c(C)n1C
COc1cc(Cl)ccc1Nc1ncc(C(=O)N2CCN(c3ccccc3OC)CC2)c2ccccc12
CCNC(=O)CC1C(=O)N(c2ccc(F)cc2)C(=O)N1Cc1ccc(C)cc1 (centres undefined)
CCCS(=O)(=O)C(=C1Nc2ccccc2N1)S(=O)(=O)CCC
Cc1ccc(NC(=O)Cn2c(=O)n(-c3ccccc3)c(=O)c3c4c(sc32)CCCC4)cc1
CCCCNC(=O)Cn1c(SCc2cccc(Cl)c2)nc2ccncc21
CCOc1ccc(NC(=O)c2cc3c(=O)n(Cc4cccs4)ccc3nc2C)cc1
COc1ccccc1CNc1nccn(-c2ccc(F)cc2)c1=O
CCC(=O)Nc1ccc(C(=O)NNC(=O)c2ccc(Cl)cc2)cc1
O=C(NCc1ccccc1)c1cc(-c2cccc(Cl)c2)on1
O=C(NCCS(=O)(=O)N1CCN(c2ccc(F)cc2)CC1)c1ccccc1Br
C=CCOc1c(Br)cc(/C=N\n2nnnc2N)cc1OC
COc1ccc(-c2[nH]c3c(c2-c2c(-n4cccc4)n(C)c(=O)n(C)c2=O)c(=O)n(C)c(=O)n3C)cc1
Cc1cc(C)c2nc(N3CCC(C(=O)NCCN4CCOCC4)CC3)sc2c1
Cc1cccc(C)c1NC(=O)COC(=O)c1ccccc1O

Potency, active:
CCOc1c(Br)cc(/C=C2\C(=O)N(CCC#N)N=C2C)cc1OC 0.794 µM
O=[N+]([O-])c1ccc(C=Nc2ccc(Cl)cc2Cl)s1 39.8 µM
O=C1COc2c1ccc(O)c2O 17.8 µM
Oc1cc(O)c2c(c1)OC(c1ccc(O)c(O)c1)C(O)C2 (centres undefined) 79.4 µM
O=C1CCCC(O)=C1N=Nc1ccc2ncsc2c1 39.8 µM
O=C(CCl)Nc1ccc(Sc2ccc(NC(=O)CCl)cc2)cc1 39.8 µM
O=C(/C=C/c1ccco1)NC(=S)Nc1ccccc1Br 25.1 µM
O=c1ccc2c(-c3ccccc3S(=O)(=O)O)c3ccc(O)c(O)c3oc-2c1O 1.12 µM
O=C(N/N=C/C=C/c1ccco1)c1cccs1 22.4 µM
O=C(COc1ccccc1)Nc1ccc(C(=O)N2CCCC2)cc1 89.1 µM
Cc1cc(/C=N/Nc2ccc([N+](=O)[O-])cn2)c(C)n1-c1cccc(C(=O)O)c1 28.2 µM
Cc1ccc(C(=O)OCC(=O)NCc2cc(C)c(O)c(C)c2)cc1S(=O)(=O)N1CCCCC1 79.4 µM
Cc1ccc2nc(COc3cccc(NC(=O)c4cccc(Cl)c4)c3)cc(=O)n2c1 89.1 µM
CN(C)C(CNC(=O)c1ccc(OCc2cn3ccccc3n2)cc1)c1ccco1 (centres undefined) 22.4 µM
